These entries were drawn from the full list.
HepG2 tox – kills HepG2 cells in TGF-b inhibitor counter-screen; Potency, µM (series often up to 46.1 µM), hits mostly cytotoxic; HepG2 CAGA-GFP viability, ATP luminescence, 18 h; hit rate 0.76% among 410,000; AID 588856
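CellTiter-Glo luminescence gave cytotoxicity after 18 hours at 37 degrees C. The cells were HepG2 CAGA-GFP in 1% FBS DMEM, stimulated with 500 pg/mL TGF-beta after compound addition. %Activity was normalised to no-cell wells (complete cell-killing) and DMSO (no toxicity), and curves were fitted and classified.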
TGFb inhibitor – blocks TGF-b signaling | AID 588855 | hit rate 1.2% among 410,000 | Potency, µM (highest dose often 46.1 µM), most hits filed as inhibitors | HepG2 CAGA-GFP TGF-b/SMAD3 reporter, GFP fluorescence, 18 h; TGF-beta stimulated, 500 pg/mL final; further: nearly all actives have a fitted effect of over 65% in size
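TGF-beta reporter screen: HEPG2 CAGA-GFP, 1% FBS, 500 pg/mL TGF-beta final, 18 h; per-cell GFP summed per well; curves fitted and categorized by class.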
VP16 counter – Gal4-VP16 reporter inhibition counter-screen | Drosophila S2 Gal4-VP16 UAS-luciferase, luminescence, 20 h | Potency, µM (series often up to 53.6 µM), actives largely listed as inhibitors | hit rate 3.5% among 310,000 | AID 2546;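 further: Gal4-VP16 expression switched on by copper sulfate through the metallothionein promoter; nearly all actives have a fitted effect of over 50% in size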
RORgamma inh – blocks mouse ROR gamma transcriptional activity; Drosophila S2 Gal4-RORgamma UAS-luciferase reporter, 20 h; Potency, µM (titrated, usually from 53.6 µM), most hits filed as inhibitors; hit rate 5.4% among 310,000; further: nearly all actives have a fitted effect of over 60% in size
Target sequence (P51450 whole entry, looked up, the tested form may be a part): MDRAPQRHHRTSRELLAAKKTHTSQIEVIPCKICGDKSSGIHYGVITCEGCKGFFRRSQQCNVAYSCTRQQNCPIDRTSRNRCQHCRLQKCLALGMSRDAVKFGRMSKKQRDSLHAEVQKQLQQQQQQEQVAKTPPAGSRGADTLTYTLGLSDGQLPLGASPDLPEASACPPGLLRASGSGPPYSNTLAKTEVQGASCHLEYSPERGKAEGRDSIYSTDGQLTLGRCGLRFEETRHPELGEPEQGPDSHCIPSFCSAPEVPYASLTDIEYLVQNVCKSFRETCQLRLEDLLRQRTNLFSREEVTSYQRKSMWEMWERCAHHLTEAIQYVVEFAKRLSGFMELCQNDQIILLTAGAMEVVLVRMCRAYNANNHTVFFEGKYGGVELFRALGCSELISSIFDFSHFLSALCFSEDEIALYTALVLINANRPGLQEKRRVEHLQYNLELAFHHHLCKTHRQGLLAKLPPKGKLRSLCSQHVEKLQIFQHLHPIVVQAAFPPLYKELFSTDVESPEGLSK
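Read-out: Photinus luciferase luminescence; inhibitors lower reporter signal. Insect Schneider cells with Gal4-ROR gamma fusion under metallothionein promoter, UAS reporter; 700 uM final copper sulfate induction, 20 hr, ambient temperature.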
S2 tox – viability counter-screen for ATXN expression inhibitors. AID 651635. Potency, µM (doses to about 56.7 µM), usual class: cytotoxic. hit rate 0.49% among 400,000. S2 cells (HEK-293 line with an ATXN2-luciferase reporter) viability, CellTiter-Fluor protease fluorescence, 24 h; further: nearly all actives have a fitted effect of over 40% in size
ATXN2 expr inh – ATXN2 expression inhibition; Potency, µM (doses to about 57 µM), hits mostly inhibitors; hit rate 0.72% among 360,000; HEK-293 ATXN2-luciferase reporter, luminescence, 24 h; AID 1745845; further: nearly all actives have a fitted effect of over 55% in size
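ATXN2-luciferase reporter cells (luciferase flanked by upstream and downstream ATXN2 gene portions) were treated 24 h at 37 °C with compounds at up to 57 uM. SteadyGlo luminescence gave expression; GF-AFC fluorescence gave viability.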
EBOV entry S4 rt – blocks Ebola virus entry, screen 4 ratio readout; AID 1117308; Ebola pseudovirus entry assay, ratio channel; shares compounds with ATXN2 expr inh; hit rate 79% among 170; AC50, µM; calls by dose curve
EBOV S4 blue – Ebola entry inhibition, blue channel, screen 4; shares compounds with ATXN2 expr inh; Ebola virus entry assay, blue channel fluorescence ratio; Channel: blue; calls only; 170 tested, under 10 active; AID 1117309; call rule not given here
EBOV entry S4 grn – Ebola virus entry blockers, screen 4 green channel; Ebola virus entry reporter assay, green fluorescence channel; Channel: green; calls only; 170 tested, under 10 active; shares compounds with ATXN2 expr inh; call rule not given here
Calls only; - = inactive; ? = inconclusive; . = no result given; [ ] = remark or other dose. Unless noted, the call rests on the fitted dose curve; in most records, active means well fitted curve in the direction sought with a large enough effect; inconclusive means small, poorly fitted or top-dose-only effect, or another doubt; inactive means no such curve, though single readings can be large; an effect the other way counts as inactive or inconclusive.

SMILES	HepG2 tox	TGFb inhibitor	VP16 counter	RORgamma inh	S2 tox	ATXN2 expr inh	EBOV entry S4 rt	EBOV S4 blue	EBOV entry S4 grn
NC[C@H](O)c1ccc(O)c(O)c1	-	-	-	-	-	-	-	-	-
O=c1c(C2CC(c3ccc(-c4ccc(Br)cc4)cc3)Cc3ccccc32)c(O)sc2ccccc12 (stereo not drawn)	.	.	.	.	-	?	.	.	.
CC(O)=C(C#N)C(=O)Nc1cc(Br)ccc1Br	.	.	.	.	.	-	.	.	.
COc1ccc(-n2nnnc2C(c2cccc(OC)c2OC)N2CCC(n3c(=O)[nH]c4ccccc43)CC2)cc1 (stereo not drawn)	-	?	.	.	?	-	.	.	.
CCC1(CCC(C)C)C(=O)NC(=O)NC1=O	.	.	.	.	-	-	.	.	.
C#Cc1cccc(Nc2ncnc3cc(OCCOC)c(OCCOC)cc23)c1	.	.	-	-[10 µM]	?	?	-	-	-
O=C1NC(=O)N(Cc2ccc(F)cc2)C(=O)/C1=C\C=C\c1ccco1	-	?	?	?	?	?	.	.	.
N#CCc1ccccc1	.	.	-	-	.	.	.	.	.
CCN1C[C@]2(C)CC[C@H](O)[C@@]34C5C[C@@H]6[C@@H](OC)C[C@@](O)(C5[C@H]6O)[C@@H](CC23)[C@@H]14 (stereo partly drawn)	.	.	-	-	.	.	.	.	.
O=Cc1cn(Cc2ccccc2[N+](=O)[O-])c2ccccc12	-	?	?	-	-	-[11.3 µM]	.	.	.
C[C@H](N)[C@H](O)c1ccc(O)c(O)c1	.	.	-	-	?	-	-	-	-
Cc1ccc(-n2c(=S)[nH]c3ccccc3c2=O)cc1C	-	-	.	.	-	.	.	.	.

From PubChem BioAssay
